# Experimental data taken from PubChem BioAssay (Tox21).
# Results filed as inconclusive are left out. Entries that show only a call come without a potency. Values without a mark were called inactive. The source made the active and inactive calls. Unless noted, calls come from the whole dose curve; as a rule, active = well fitted curve in the direction sought with a large enough effect in the repeat runs; inconclusive = weak or mixed curves; inactive = no such curve, though single readings can be large; an effect the other way counts as inactive or inconclusive.
# Tests used:
# [1] = qHTS assay to identify small molecule antagonists of the retinoid-related orphan receptor gamma (ROR-gamma) signaling pathway - cell viability counter screen (AID 1159520); note: nearly all actives have a fitted effect of over 50% in size; note: potency is the fitted concentration of half-maximal effect
# In short: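 Cytotoxicity was read from cellular ATP (CellTiter-Glo luminescence) after 16 hr at 37 C with 1 uM doxycycline induction. The inducer was added 2 hr after compound transfer to Tet-on ROR gamma CHO cells.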
# [2] = qHTS assay to identify small molecule agonists of the AP-1 signaling pathway - cell viability counter screen (AID 1159525; calls by dose curve; note: nearly all actives have a fitted effect of over 55% in size; note: potency is the fitted concentration of half-maximal effect)
# In short: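 Intracellular ATP by Cell Titer Glo luminescence (30 min, RT) in the same ME-180 AP-1-bla wells after the 5 h compound exposure at 37 °C. Normalised to tetra n-octyl ammonium bromide and DMSO controls.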
# [3] = qHTS assay to identify small molecule agonists of the AP-1 signaling pathway (AID 1159526; calls by dose curve)
# [4] = target: Retinoic acid receptor RXR-alpha (Homo sapiens) (UniProt P19793); experiment: qHTS assay to identify small molecule agonists of the RXR signaling pathway (AID 1159527; calls by dose curve; note: nearly all actives have a fitted effect of over 35% in size)
# Chain of Retinoic acid receptor RXR-alpha (Homo sapiens) (P19793 whole entry, looked up): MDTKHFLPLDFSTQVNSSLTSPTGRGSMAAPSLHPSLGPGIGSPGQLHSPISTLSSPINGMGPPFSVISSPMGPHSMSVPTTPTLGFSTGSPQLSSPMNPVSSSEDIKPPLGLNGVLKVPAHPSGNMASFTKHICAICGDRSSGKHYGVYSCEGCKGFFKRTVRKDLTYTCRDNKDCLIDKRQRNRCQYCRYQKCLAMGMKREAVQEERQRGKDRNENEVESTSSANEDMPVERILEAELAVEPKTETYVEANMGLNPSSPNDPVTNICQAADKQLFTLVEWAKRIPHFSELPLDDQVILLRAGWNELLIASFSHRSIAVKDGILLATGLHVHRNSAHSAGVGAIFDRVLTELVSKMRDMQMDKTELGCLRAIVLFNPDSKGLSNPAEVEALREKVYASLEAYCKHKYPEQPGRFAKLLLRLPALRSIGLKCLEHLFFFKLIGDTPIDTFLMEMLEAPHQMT
# In short: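 qHTS of the Tox21 10K library in GeneBLAzer RXR-alpha HEK 293T cells carrying a beta-lactamase reporter […]; 16 hr treatment, 9-cis retinoic acid as agonist control, FRET read-out.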
# [5] = qHTS assay to identify small molecule agonists of the RXR signaling pathway - cell viability counter screen (AID 1159529); note: nearly all actives have a fitted effect of over 50% in size; note: potency is the fitted concentration of half-maximal effect
# In short: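 Cell viability is measured by CellTiter-Glo luminescence, 30 min at room temperature, in wells already read for beta-lactamase. Engineered HEK 293T cells (RXR-alpha-UAS-bla) are dosed 16 hr at 37 C. Tetraoctyl ammonium bromide serves as positive control.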
# [6] = qHTS assay to identify small molecule antagonists of the retinoid acid receptor (RAR) signaling pathway - cell viability counter screen (AID 1159551); note: nearly all actives have a fitted effect of over 35% in size
# In short: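 Viability of C3RL4 cells is quantified from ATP by luminescence after 6 h treatment at 37 C with compounds and 1 uM retinol.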
# [7] = qHTS assay to identify small molecule antagonists of the retinoic acid receptor (RAR) signaling pathway (AID 1159552; note: nearly all actives have a fitted effect of over 50% in size; note: potency is the fitted concentration of half-maximal effect)
# In short: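 Quantitative HTS in C3RL4 RARE-luciferase reporter cells. Compounds were added with 1 uM (final) retinol; luminescence was read after 6 hr.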
# [8] = qHTS assay to identify small molecule agonists of the vitamin D receptor (VDR) signaling pathway - cell viability counter screen (AID 743224); note: potency is the fitted concentration of half-maximal effect; nearly all actives have a fitted effect of over 50% in size
# In short: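 In parallel with the bla FRET readout, cytotoxicity toward VDR-bla cells after 16 h compound exposure was assessed by CellTiter-Glo, with luminescence recorded after a 30 min room-temperature incubation.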
# [9] = qHTS assay to identify small molecule antagonists of the vitamin D receptor (VDR) signaling pathway - cell viability counter screen (AID 743225); note: nearly all actives have a fitted effect of over 50% in size; note: potency is the fitted concentration of half-maximal effect
# In short: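 Cells (VDR-UAS-bla HEK 293T) are plated, rested 4 h at 37C, dosed with compound and 3 nM final 1-alpha,25-dihydroxy vitamin D3, and incubated 16 h. Viability is taken from CellTiter-Glo luminescence in the reporter wells.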
# [10] = target: Nuclear receptor ROR-gamma (Homo sapiens) (UniProt P51449); experiment: qHTS assay to identify small molecule antagonists of the retinoid-related orphan receptor gamma (ROR-gamma) signaling pathway (AID 1159521)
# In short: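 RORγ antagonism is scored from reduced reporter luminescence in Tet-on CHO cells. Induction used 1 uM final doxycycline hyclate for 16 h at 37 C, following a 2 h compound exposure.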
SMILES,Potency [1],Potency [2],Potency [3],Potency [4],Potency [5],Potency [6],Potency [7],Potency [8],Potency [9],Potency [10]
Cn1c(=O)[nH]c2ncn(C)c2c1=O,inactive,inactive,inactive,inactive,inactive,inactive,inactive,,,
C=CC(=O)OCC(Br)CBr (stereo not drawn),inactive,inactive,inactive,inactive,inactive,inactive,,,,
Cc1ccc(Cl)c(N)c1Cl,inactive,inactive,,,49 µM (active),inactive,,38.9 µM (active),inactive,
c1ccc(-c2ccccc2-c2ccccc2)cc1,inactive,inactive,,,43.6 µM (active),inactive,,,,
CCSCC,inactive,inactive,inactive,,,inactive,,,inactive,
C=CC(=O)O[C@H]1C[C@@H]2CC[C@@]1(C)C2(C)C,inactive,inactive,inactive,inactive,inactive,inactive,inactive,,,
CCC(O)CO (stereo not drawn),inactive,,inactive,inactive,,inactive,,,,
O=C(CCN1CCC(c2ccccc2)C1)c1ccc2c(c1)OCCO2 (stereo not drawn),26.6 µM (active),,,,,inactive,,,inactive,33.5 µM (active)
CCc1cccc(C)c1N(C(=O)CS(=O)(=O)O)C(C)COC (stereo not drawn),inactive,inactive,,inactive,inactive,inactive,,,,
Nc1ccc(Oc2cccc(Oc3ccc(N)cc3)c2)cc1,inactive,inactive,inactive,,inactive,inactive,24.3 µM (active),,,
CCOC(=O)[C@H](O)[C@@H](O)C(=O)OCC,inactive,inactive,inactive,inactive,,inactive,inactive,,,
CC(C)C(=O)C(C)C,inactive,inactive,inactive,,,inactive,,,,
CC1=CC[C@@H](C(C)(C)O)CC1,inactive,inactive,inactive,inactive,inactive,inactive,,,,
COc1cc(/C=C/C(=O)CC(=O)/C=C/c2ccc(O)c(OC)c2)ccc1O,48.9 µM (active),,,,,,inactive,49.3 µM (active),49.3 µM (active),61.5 µM (active)
CCC1(C)C(=O)N(Cl)C(=O)N1Cl (stereo not drawn),inactive,,inactive,inactive,inactive,inactive,,,,
CSc1nnc(C(C)(C)C)c(=O)[nH]1,inactive,inactive,inactive,inactive,inactive,inactive,,,,
Nc1c(Br)cc([N+](=O)[O-])cc1Br,inactive,inactive,inactive,inactive,inactive,inactive,,,,
CCNc1nc(NC(C)(C)C)nc(OC)n1,inactive,,inactive,inactive,,inactive,,,,
O=C(Nc1ccc([N+](=O)[O-])cc1)Nc1ccc([N+](=O)[O-])cc1 (tested in a mixture with another compound),inactive,inactive,inactive,inactive,0.848 µM (active),inactive,,,,
CCN(CC)c1ccc(C=O)c(O)c1,inactive,,inactive,inactive,,inactive,,,,
Cc1ccc(C2OC[C@@H]3OC(c4ccc(C)cc4)O[C@H]([C@H](O)CO)[C@@H]3O2)cc1 (stereo partly drawn),inactive,inactive,inactive,inactive,inactive,inactive,inactive,,,
O=[N+]([O-])c1ccc(O)c2ncccc12,23.7 µM (active),,,,,inactive,inactive,,inactive,29.8 µM (active)
O=C(CCCCCCCCc1cccnc1)N1CCC(C=C(c2ccccc2)c2ccccc2)CC1,68.6 µM (active),inactive,,,,inactive,,,inactive,
Cc1cc(F)ccc1-c1cc(N2CC[C@@H](O)[C@H]2CO)ncc1N(C)C(=O)C(C)(C)c1cc(C(F)(F)F)cc(C(F)(F)F)c1,53.6 µM (active),17.1 µM (active),,,17.1 µM (active),inactive,,10.8 µM (active),13.6 µM (active),
CCc1cccc(CC)c1,inactive,,inactive,inactive,,inactive,,,,
CCCCCCCCOC(=O)c1cc(O)c(O)c(O)c1,2.43 µM (active),,,,,inactive,inactive,24.5 µM (active),27.5 µM (active),1.93 µM (active)
CN1CCN(CCCN2c3ccccc3Sc3ccc(Cl)cc32)CC1,inactive,inactive,,,,inactive,26.6 µM (active),,,
CCCCCCCCc1ccc(Nc2ccc(CCCCCCCC)cc2)cc1,inactive,,inactive,inactive,inactive,inactive,inactive,,,
